Measured values taken from PubChem BioAssay AID463173 (ICCB-Longwood Screening Facility, Harvard Medical School, 2010).
Out of some 52,000 compounds screened, about 1,700 (3.3%) were called active. Rule as the data show it: active = survival mostly below about 52% (no sharp cut-off); inactive = mostly above about 56%. Only a selection was taken, and actives are over-represented in it overall.

Test system: Wild type
Experiment: S. aureus survival, RN4220 and DeltatarO strains – OD600, teichoic acid synthesis inhibitors, primary screen (AID 463173)
Details: S. aureus RN4220 wild type/DeltatarO growth, OD600, 18 h, stronger effect = lower value, screened at 18.75 µg/mL (by protocol)

Compound | survival
Cc1ccc(OCCCn2c(CCNC(=O)C3CCCCC3)nc3ccccc32)c(C)c1 | 95% (inactive)
Cc1ccc(Cl)cc1N1CCN(CCNC(=O)Nc2ccc(Cl)cc2)CC1 | -6% (active)
O=C(NCc1ccccc1)c1nc(S(=O)(=O)Cc2ccccc2)ncc1Cl | 42% (inactive)
COc1ccccc1-c1nc(SCC(=O)c2ccc(Cl)cc2)n[nH]1 | 131% (inactive)
CCn1c(CN2CCCCC2)nc2cc(NC(=O)COc3ccc([N+](=O)[O-])cc3)ccc21 | 79% (inactive)
COC(=O)c1ccc(CSc2nc3c([nH]c4ccccc43)c(=O)n2-c2cc(C)cc(C)c2)o1 | 0% (active)
COc1ccc(-c2nc3sc(CCNC(=O)C(=O)Nc4cc(C)cc(C)c4)c(C)n3n2)cc1 | 89% (inactive)
CN(C(=O)c1c2c(nc3ccccc13)C(=O)N(C1CCCCC1)C2)c1ccc(F)cc1 | -3% (active)
Cc1ccc(SCC(=O)Nc2ccc3oc(-c4cccc(C)c4)nc3c2)cc1 | 96% (inactive)
CC(C)(C)c1cn2ccc3ccccc3c2n1 | 113% (inactive)
COc1ccc(C)cc1NC(=O)C(=O)NCC1(c2ccccc2)CCCC1 | 94% (inactive)
COc1ccc(-c2nnc(SCC(=O)Nc3cccc(C(F)(F)F)c3)nc2-c2ccc(OC)cc2)cc1 | 79% (inactive)
CCN(Cc1ccccc1)C(=O)c1cc2c(s1)-c1c(C)cccc1OC2 | 71% (inactive)
CC1CCN(C(=O)c2cc(-c3ccc(Br)cc3)on2)CC1 | 78% (inactive)
COc1ccccc1CNC(=O)c1ccc(CN2CC(=O)N3CCCCC3C2=O)cc1 (stereo not given) | 72% (inactive)
CCc1cccc(NC(=O)c2ccc(NC(=O)N3CCSc4ncccc43)cc2)c1 | -3% (active)
CC1=C(C(=O)Nc2ccccc2)C(c2ccc(C)o2)NC(=S)N1 (stereo not given) | 109% (inactive)
CCOC(=O)CSc1nc(-c2ccc(C)cc2C)cc(-c2ccccc2)c1C#N | 63% (inactive)
Cc1[nH]c(=O)[nH]c(=O)c1/C=N\NC(=O)c1cc2ccccc2o1 | 111% (inactive)
Cc1ccc(-c2nc(C)c(CCNC(=O)C(=O)Nc3ccc(C)c(Cl)c3)s2)cc1 | 76% (inactive)
O=C(CCSCc1ccccc1Cl)NCCc1ccccc1 | 74% (inactive)
COc1ccc(CNC(=O)Cn2ncc3c(=O)oc4ccc(C)cc4c32)c(OC)c1 | 113% (inactive)
Oc1c(C(c2ccccc2)N2CCOCC2)sc2nc(-c3ccco3)nn12 (stereo not given) | 88% (inactive)
CC(=O)C1=C(c2ccc(Cl)c(Cl)c2)N(C(C)=O)n2c(nnc2-c2ccccc2)S1 | 83% (inactive)
COc1cc(CNc2ccc3c(c2)ncn3C(C)C)cc(OC)c1OC | 66% (inactive)
